# Measurements taken from PubChem BioAssay (NCATS).
# “And” between values parts separate entries of the source, which are not always exact repeats. Equal values may be shown once. Records with an inconclusive call do not appear. The source made the active and inactive calls. Unless noted, the call rests on the fitted dose curve; in most records, active means well fitted curve in the direction sought with a large enough effect; inconclusive means small, poorly fitted or top-dose-only effect, or another doubt; inactive means no such curve, though single readings can be large; an effect the other way counts as inactive or inconclusive.
# Legend:
# [1] = Primary qHTS for inhibitors of nuclear receptor binding SET domain protein 2 (NSD2) in an RCH-ACV wild type WT cells (2C) (AID 1645877); further: nearly all actives have a fitted effect of over 70% in size; further: potency means the concentration at half of the fitted maximal effect
# [2] = molecular target: Catechol O-methyltransferase (Homo sapiens) (UniProt P21964); test: Confirmatory Screen for Target Class Profiling of Small Molecule Inhibitors of Methyltransferases (AID 1745852; calls by dose curve; further: potency means the concentration at half of the fitted maximal effect; on activity change, negative = inhibition: on the % scale 0 is the no-effect control and ±100 the full control effect); conditions: MTase-Glo luminescence, SAH detection, recombinant enzyme; measured here: COMT max response; stronger effect = lower value
# [3] = molecular target: Guanidinoacetate N-methyltransferase (Homo sapiens) (UniProt Q14353); test: as above; conditions: activity change, negative = inhibition: at 57.3 µM (top of the series) unless noted
# [4] = molecular target: Nicotinamide N-methyltransferase (Homo sapiens) (UniProt P40261); test: as above; conditions: MTase-Glo luminescence, SAH detection, recombinant enzyme; measured here: NNMT max response; stronger effect = lower value
# [5] = molecular target: Phenylethanolamine N-methyltransferase (Homo sapiens) (UniProt P11086); test: as above; conditions: MTase-Glo luminescence, SAH detection, recombinant enzyme; measured here: PNMT max response; stronger effect = lower value
# [6] = NCATS anti-infectives library activity on the primary C. elegans qHTS viability assay (AID 1745855; calls by dose curve; further: potency means the concentration at half of the fitted maximal effect)
# How it was run: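 Viability is taken from GFP fluorescence of PE254-GFP-FLuc C. elegans imaged by laser cytometry over 7 days. Ten L1 worms per well grow at 21 °C on TOP10 E. coli capsules with titrated compound; levamisole marks toxicity.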
# [7] = Viability counterscreen for antagonist of constitutive androstane receptor (CAR) against the NCATS DSHEA and TCM libraries (AID 1794837);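 further: compound exposure lasted 24 h before viability reading; 0% is about no effect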
# How it was run: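 Viability was measured by CellTiter-Fluor fluorescence (405/540 nm, 1 hr) in HepG2-CYP2B6-hCAR cells. Cells were co-treated 24 hr with 48 uM CITCO (final), antagonist mode, and test substances.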
# [8] = Viability counterscreen for agonist of constitutive androstane receptor (CAR) against the NCATS DSHEA and TCM libraries (AID 1794838); further: 0% is about no effect
# How it was run: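 Cell viability, from CellTiter-Fluor fluorescence (405/540 nm), was scored after a 24 h, 37C exposure of HepG2 cells carrying CYP2B6 reporter and hCAR to test substances in presence of 0.75 uM PK11195.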
# [9] = molecular target: Nuclear receptor subfamily 1 group I member 3 (Homo sapiens) (UniProt Q14994); test: Primary qHTS for agonist of constitutive androstane receptor (CAR) against the NCATS DSHEA and TCM libraries (AID 1794839);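 further: HepG2 cells expressing human CAR with a CYP2B6 reporter plus PK11195 antagonist; luciferase reporter luminescence read with ONE-Glo; 0% is about no effect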
# How it was run: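 Agonist mode in presence of hCAR antagonist PK11195 (0.75 µM final): test substances, 24 h, 37 °C, on HepG2-CYP2B6-hCAR cells. Same-well readouts: fluorescence viability, then ONE-Glo luminescence; CITCO as reference agonist.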
# [10] = NCATS anti-infectives library activity on HEK293 viability as a counter-qHTS vs the C. elegans viability qHTS (AID 1745854); further: on the % scale 0 is the no-effect control and ±100 the full control effect
# How it was run: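 HEK293 cells, 1500 per well, exposed 24 hr at 37C in 5% CO2 to compounds in a 1:5 titration, up to 41.7 uM final. Viability read as CellTiter-Glo luminescence after 10 min at room temperature.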
# Sequence of Phenylethanolamine N-methyltransferase (Homo sapiens) (P11086 whole entry, looked up): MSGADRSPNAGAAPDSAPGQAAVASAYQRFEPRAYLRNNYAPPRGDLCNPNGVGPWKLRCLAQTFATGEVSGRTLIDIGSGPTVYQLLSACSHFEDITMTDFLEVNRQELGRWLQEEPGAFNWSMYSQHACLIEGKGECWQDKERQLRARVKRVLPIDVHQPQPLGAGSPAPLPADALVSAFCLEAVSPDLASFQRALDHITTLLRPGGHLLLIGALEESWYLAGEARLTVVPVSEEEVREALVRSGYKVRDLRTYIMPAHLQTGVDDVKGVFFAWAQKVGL
# Sequence of Catechol O-methyltransferase (Homo sapiens) (P21964 whole entry, looked up): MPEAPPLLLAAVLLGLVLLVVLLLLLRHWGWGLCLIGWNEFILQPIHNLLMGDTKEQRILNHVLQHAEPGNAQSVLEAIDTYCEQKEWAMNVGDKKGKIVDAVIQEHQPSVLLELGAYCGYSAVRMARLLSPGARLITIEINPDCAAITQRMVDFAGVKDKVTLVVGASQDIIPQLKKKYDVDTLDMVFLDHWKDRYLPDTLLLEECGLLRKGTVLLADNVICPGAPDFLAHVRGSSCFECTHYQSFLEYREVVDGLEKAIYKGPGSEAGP
# Sequence of Nicotinamide N-methyltransferase (Homo sapiens) (P40261 whole entry, looked up): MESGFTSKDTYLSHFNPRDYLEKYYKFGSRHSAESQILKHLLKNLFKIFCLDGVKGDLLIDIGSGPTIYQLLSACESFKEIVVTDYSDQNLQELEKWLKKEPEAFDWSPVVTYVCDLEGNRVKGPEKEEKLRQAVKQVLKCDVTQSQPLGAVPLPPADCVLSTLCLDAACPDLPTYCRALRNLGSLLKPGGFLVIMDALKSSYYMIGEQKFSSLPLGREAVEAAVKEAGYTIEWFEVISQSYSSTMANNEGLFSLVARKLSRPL
# Sequence of Nuclear receptor subfamily 1 group I member 3 (Homo sapiens) (Q14994 whole entry, looked up): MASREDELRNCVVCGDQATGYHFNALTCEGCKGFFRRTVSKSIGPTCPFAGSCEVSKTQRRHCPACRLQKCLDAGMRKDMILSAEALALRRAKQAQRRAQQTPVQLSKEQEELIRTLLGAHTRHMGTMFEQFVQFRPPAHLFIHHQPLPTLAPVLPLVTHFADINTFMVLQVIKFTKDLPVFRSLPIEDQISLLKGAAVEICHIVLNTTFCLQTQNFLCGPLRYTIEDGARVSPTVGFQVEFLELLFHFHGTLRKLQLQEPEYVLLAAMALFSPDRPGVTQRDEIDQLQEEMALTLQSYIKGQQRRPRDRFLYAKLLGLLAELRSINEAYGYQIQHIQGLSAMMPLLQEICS
smiles,measurement,setting,value
N#Cc1ccc2[nH]cc(CCCCN3CCN(c4ccc5oc(C(N)=O)cc5c4)CC3)c2c1,Potency,[1],16.3 µM (active)
same,activity,[2],-8.1%
same,"activity change, negative = inhibition",[3],-4.3%
same,activity,[4],-49.2%
same,activity,[5],-11.6%
C=C[C@H]1[C@H](O[C@@H]2O[C@H](CO)[C@@H](O)[C@H](O)[C@H]2O)OC=C(C(=O)OC)[C@H]1C/C=C(/C=O)[C@@H]1C(C(=O)OC)=CO[C@@H](O[C@@H]2O[C@H](CO)[C@@H](O)[C@H](O)[C@H]2O)[C@@H]1C=C,Potency,[1],inactive
same,activity,[2],-65.2%
same,"activity change, negative = inhibition",[3],0% [at 19.1 µM]
same,activity,[4],0%
same,activity,[5],4.52%
NC(=O)c1cnc(NCCc2ccc(O)c(Cl)c2)nc1NCc1ccccc1,Potency,[1],1.15 µM (active)
same,activity,[2],-29%
same,Potency,[3],27.1 µM (active)
same,activity,[4],-78.6%
same,activity,[5],-25.9%
O=C(/C=C/c1ccccc1)OC[C@]12O[C@H]1[C@@H](O)[C@@H]1C=CO[C@@H](O[C@@H]3O[C@H](CO)[C@@H](O)[C@H](O)[C@H]3O)[C@@H]12,Potency,[1],inactive
same,activity,[2],-55.2%
same,"activity change, negative = inhibition",[3],-7.11% [at 29.8 µM]
same,activity,[4],-5.73%
same,activity,[5],-4.62%
CCOC(=O)CCN(C(=O)c1ccc2c(c1)nc(CNc1ccc(C(=N)N)cc1)n2C)c1ccccn1,Potency,[1],inactive
same,activity,[2],-3.92%
same,"activity change, negative = inhibition",[3],2.12%
same,activity,[4],-8.7%
same,activity,[5],0.0478%
COc1cc(C(=O)NC2CCN(C)CC2)ccc1Nc1ncc2c(n1)N(C1CCCC1)CC(F)(F)C(=O)N2C,Potency,[1],0.0325 µM (active)
same,activity,[2],-24%
same,Potency,[3],27.1 µM (active)
same,activity,[4],-23.8%
same,activity,[5],-20.9%
CC1=C(CCC(C)O[C@@H]2O[C@H](CO)[C@@H](O)[C@H](O)[C@H]2O)C(C)(C)CCC1=O (stereo partly specified),Potency,[1],inactive
same,activity,[2],-64%
same,"activity change, negative = inhibition",[3],-3.78%
same,activity,[4],-4.03%
same,activity,[5],-0.201%
Cc1ncc(CCCN(C)C)cc1Nc1ncc2c(n1)-c1ccc(C(F)(F)F)cc1NC(=S)C2,Potency,[1],0.129 µM (active)
same,activity,[2],-3.05%
same,"activity change, negative = inhibition",[3],2.13%
same,activity,[4],-20.1%
same,activity,[5],-4.31%
CN(C)C/C=C/C(=O)Nc1cccc(C(=O)Nc2cccc(Nc3ncc(Cl)c(-c4c[nH]c5ccccc45)n3)c2)c1,Potency,[1],72.8 nM (active) and 132 nM (active)
same,activity,[2],-3.58%
same,"activity change, negative = inhibition",[3],1.16%
same,activity,[4],-56%
same,activity,[5],-9.06%
CCOc1cc2ncc(C#N)c(Nc3ccc(F)c(Cl)c3)c2cc1NC(=O)/C=C/CN(C)C,Potency,[6],14.5 µM (active)
CC(C)=CCC(O)/C(C)=C/CO[C@@H]1O[C@H](CO)[C@@H](O)[C@H](O)[C@H]1O (stereo partly specified),outcome,[7],inactive
same,outcome,[8],inactive
same,outcome,[9],inactive
CC(C)c1cc(C(=O)N2CC[C@@H](NC(=O)C3CC3)C2)n[nH]1,Potency,[1],inactive
same,Potency,[10],inactive
